Measured values as given in PubChem BioAssay (Tox21).
Active and inactive are the calls of the source. Calls follow the shape of the dose curve; as a rule, active = well fitted curve in the direction sought with a large enough effect in the repeat runs; inconclusive = weak or mixed curves; inactive = flat fitted curve, though single readings scatter.

assay: qHTS assay to test for compound auto fluorescence at 535 nm (green) in HEK293 cells (AID 720680); conditions: green autofluorescence 485/535 nm; series mostly up to 91.3 µM
Source text: U.S. Tox21 Program National Center for Advancing Translational Sciences [NCATS] NIH Chemical Genomics Center [NCGC] U.S. Environmental Protection Agency [EPA] National Institutes of Environmental Health Sciences [NIEHS] National Toxicology Program [NTP] U.S. Food and Drug Administration [FDA] Tox21 Assay Overview: Compound auto fluorescence often interferes with screening of the compound library against various biological targets and signaling pathways. Some of these compounds may have fluorophoric properties. Such properties may interfere with the assay outputs resulting in false positives and/or negatives. To decrease such complications and ensure the compound activities are relevant in terms of biological response, the Tox21 10K compound library was screened for auto fluorescence. From the fluorophores used as reporter signals in our screening assays, the auto fluorescence equivalencies of compounds against three fluorophores have been evaluated: Triamterene, Fluorescein and Rose Bengal sodium for blue, green and red fluorescence, respectively. The fluorescence intensities were measured using Excitation/Emission wavelengths at 405/460nm, 485/535nm and 540/590nm for blue, green and red labels, respectively. This assay includes the green fluorescence data.
Tox21 Assay Protocol Summary: 2,000 HEK293 cells in 5 uL of culture medium containing 10% dialyzed FBS per well were dispensed into black wall/clear bottom 1536-well plates using a Multidrop Combi Dispenser (Thermo Scientific). The assay plates were incubated for 4-5 hr at 37C to allow cell attachment to the well bottom, followed by the transfer of 23 nL compound or DMSO vehicle by a pintool work station (Kalypsys, San Diego, CA). After the assay plates were incubated overnight at 37C and 5% CO2, fluorescence intensities in the assay plates were measured by an Envision (PerkinElmer, Shelton, CT) plate reader using three labels for measuring blue, green and red fluorescence at […] 460, 535 and 590nm respectively.
% is scaled to controls: 0 for no effect and ±100 for the full control effect.

SMILES | outcome | fluorescence, % of fluorescein
NNCCO | inactive | 
N#CC(C#N)=C(C#N)C#N | inactive | 
CCC1(CCC(C)C)C(=O)NC(=O)NC1=O | inactive | 
CCC1CCC(=O)O1 (stereo not given) | inactive | 
CCCCCl | inactive | 
CCCC[P+](CC)(CCCC)CCCC (tested in a mixture with another compound) | inactive | 
CCOP(=S)(OCC)SCSc1cc(Cl)ccc1Cl | inactive | 
CCCCOC(=O)CCC(=O)OCCCC | inactive | 
COc1ccc(C(O)(c2cncnc2)C2CC2)cc1 (stereo not given) | inactive | 
O=C(Cc1ccccc1)OCCc1ccccc1 | inactive | 
FC(F)OC(F)(F)C(F)Cl (stereo not given) | inactive | 
CC[N+]1(C)CCCC(OC(=O)C(O)(c2ccccc2)c2ccccc2)C1 (stereo not given) | inactive | 
CCCCC1C(=O)NC(=O)N(C2CCCCC2)C1=O (stereo not given) | inactive | 
NP(N)(=O)NC(=O)c1ccc(F)cc1 | inactive | 
CC(C)(c1ccccc1)c1cc(-n2nc3ccccc3n2)c(O)c(C(C)(C)c2ccccc2)c1 | inactive | 
SCc1ccccc1 | inactive | 
Clc1ccc2ccccc2c1 | inactive | 
CC(Oc1cc(Cl)c(Cl)cc1Cl)C(=O)O (stereo not given) | inactive | 
C[N+]1(CCC(C(N)=O)(c2ccccc2)c2ccccc2)CCCCC1 | inactive | 
CC(O)CN1CCN(CC(=O)[O-])CCN(CC(=O)[O-])CCN(CC(=O)[O-])CC1.[Gd+3] (stereo not given) | inactive | 

SMILES | outcome | fluorescence, % of fluorescein
C1CCNCC1 | inactive | 
Cc1nc2ccccc2c(=O)n1-c1ccccc1Cl | inactive | 
C=C(Cl)Cl | inactive | 
Clc1ccccc1 | inactive | 
CC(Oc1cccc(Cl)c1)C(=O)O (stereo not given) | inactive | 
Oc1cccc(Cl)c1 | inactive | 
C=CC(=O)NC(C)(C)CC(C)=O | inactive | 
C=CCc1ccccc1O | inactive | 
Nc1ccc2c(c1)Cc1ccccc1-2 | inactive | 
CC(C)[C@@H](C(=O)O[C@@H](C#N)c1cccc(Oc2ccccc2)c1)c1ccc(Cl)cc1 | inactive | 
O=C(O)C(O)C(O)C(=O)O (stereo not given) | inactive | 
CN(C)N | inactive | 
CC(C)OC(=O)Cc1ccccc1 | inactive | 
CN(C1CCCCC1)C1CCCCC1 | inactive | 
CNC(=O)Oc1cccc(N=CN(C)C)c1 | inactive | 
C=CC(C)(CCC=C(C)C)OC(=O)c1ccccc1N (stereo not given) | inactive | 
O=C(O)c1cc(I)cc(I)c1I | inactive | 
Nc1c(Br)cc(Br)c2c1C(=O)c1ccccc1C2=O |  | -0.0125% [at 18.6 µM] (inactive)
CCCCC(CC)CO[N+](=O)[O-] (stereo not given) | inactive | 
CN1CC[C@]23c4c5ccc(O)c4O[C@H]2[C@@H](O)CC[C@H]3[C@H]1C5 | inactive | 
